Screening results deposited in PubChem BioAssay by National Center for Advancing Translational Sciences (NCATS).
A selection: hits, their analogues and other compounds. The true share with any hit is near 19%.
MCF10A rerep: DNA re-replication induction in MCF 10a cells | actives 2.9% (n = 350,000) | MCF 10A DNA re-replication, Hoechst nuclear intensity, 48 h | Potency, µM (titrated, usually from 46.1 µM), for inactives: at the top dose activity, positive = re-replication, hits mostly activators | AID 624296; also: potency is read from the fitted curve at half-maximal effect; % of control where 0% means no effect; nearly all actives have a fitted effect of over 50% in size
IL1B secr inh: blocks inflammasome-driven IL-1 beta release | THP-1 LPS/ATP IL-1B secretion, AlphaLISA, 16 h; active compounds read low | activity change, % at 57.5 µM | actives 4.7% (n = 360,000) | AID 743279; in the data active = activity change below about -50%; inconclusive = mostly about -30% to -49%; also: % is scaled to controls: 0 for no effect and ±100 for the full control effect
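THP-1 cells pretreated 1 hr with compounds (up to 57.5 uM final), then stimulated with LPS (250 ng/mL final) plus ATP (1.25 mM final); secreted IL-1B measured by AlphaLISA after 16 hr, decreased signal indicating inhibition.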
Chronic BCR inh: inhibitors of chronic active B-cell receptor signaling. ABC-DLBCL IkBa-CBG/CBR reporter, luminescence ratio, 4 h. Potency, µM (doses to about 46.1 µM), inactives show at the highest dose activity change, negative = inhibition, most hits filed as inhibitors. actives 0.05% (n = 340,000); active = well fitted inhibition curve with a large enough effect in the signal ratio, with a control signal flat, not every such curve was filed as active; inconclusive = small, poorly fitted or top-dose-only effect, or effect the other way, or a change in a side signal; the % refers to the signal ratio;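 also: potency is read from the fitted curve at half-maximal effect; plate controls were basal doxycycline-induced cells for no effect and cells given 10 µM MG132 for full effect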
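TMD8 human ABC-DLBCL cells with doxycycline-inducible IκBα–green luciferase fusion and unfused red luciferase, in 0.5% FBS medium; compounds up to 46 uM, 4 h at 37C. Green/red luminescence ratio, filter-overlap corrected, fitted to concentration-response curves.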
DT40 TDP1 no CPT: qHTS for Inhibitors of human tyrosyl-DNA phosphodiesterase 1 (TDP1): qHTS in cells in absence of CPT; AID 686978, 2013; Potency, µM (doses to about 46.2 µM), without a hit: at the top dose activity change, negative = growth inhibition, actives largely listed as inhibitors; actives 15% (n = 420,000); DT40 Tdp1-/- hTDP1 cells, no CPT, ATP luminescence, 48 h; also: potency is read from the fitted curve at half-maximal effect; % is scaled to controls: 0 for no effect and ±100 for the full control effect; nearly all actives have a fitted effect of over 55% in size
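Chicken DT40 Tdp1-/- cells complemented with human TDP1, screened without camptothecin (DMSO vehicle only), 400 cells/well. Compounds pin-transferred, cells incubated at 37 °C for at least 48 hr. Growth read as ATP-dependent luminescence (CellTiter-Glo, 30 min at RT).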
SW480 rerep: DNA re-replication induction in SW480 cells; SW480 DNA re-replication, Hoechst DNA content imaging, 48 h; Potency, µM (doses to about 46.1 µM), inactives show at the highest dose re-replication activation, actives largely listed as activators; actives 1.8% (n = 340,000); AID 624297; also: potency is read from the fitted curve at half-maximal effect; % of control where 0% means no effect; nearly all actives have a fitted effect of over 55% in size
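Image-based DNA-content assay: after two days of treatment, nuclei were labelled with the DNA dye Hoechst and imaged, and hits were compounds raising the count of nuclei showing high fluorescence intensity.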
TDP1 cell CPT: DT40-hTDP1 cell growth loss with CPT | chicken DT40 Tdp1-/-;hTDP1 cells + 20 nM CPT, ATP luminescence, 48 h | Potency, µM (top dose mostly 46.2 µM), inactives show at the top dose activity change, negative = growth inhibition, actives largely listed as inhibitors | actives 12% (n = 420,000); also: potency is read from the fitted curve at half-maximal effect; % is scaled to controls: 0 for no effect and ±100 for the full control effect; nearly all actives have a fitted effect of over 55% in size
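Chicken DT40 Tdp1-/- cells complemented with human TDP1, 400 cells/well, exposed to compounds plus 20 nM camptothecin for at least 48 h at 37 C; viability read as ATP content by CellTiter-Glo luminescence.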
* = called active by the depositor; ? = inconclusive; . = no result given; [ ] = dose if it differs, or a comment. Unless noted, calls follow the shape of the dose curve; as a rule, active = well fitted curve in the direction sought with a large enough effect; inconclusive = small, poorly fitted or top-dose-only effect, or another doubt; inactive = no such curve, though single readings can be large; an effect the other way counts as inactive or inconclusive.

SMILES | MCF10A rerep | IL1B secr inh | Chronic BCR inh | DT40 TDP1 no CPT | SW480 rerep | TDP1 cell CPT
COc1ccc(N=C2SCC(=O)N2C)cc1 | . | -27 | . | 4% | . | -10%
O=C(COC(=O)c1c2c(nc3ccccc13)CCCC2)c1cccs1 | -7% | 36 | 19% | ? | 3% | 29µM*
COc1ccc(OC)c(NC(=O)CS(=O)(=O)Cc2nc(-c3ccccc3C)oc2C)c1 | 3% | -18 | 8% | 3% | -6% | 5%
NC(=O)[C@H]1CC2(CC(c3cccc(NC(=O)[C@H]4CCC(=O)N4)c3)=NO2)CN1C(=O)c1cc([N+](=O)[O-])cc([N+](=O)[O-])c1 (stereo partly drawn) | 22% | 8 | ? | 2% | ? | 19%
O=C(Nc1ccccc1N1CCN(c2ccccc2)CC1)c1ccccc1F | 18% | 37 | 10% | 3.7µM* | -2% | ?
COc1ccc(NC(=O)COC(=O)CCc2ccccc2)c(OC)c1 | -1% | 26 | 4% | -27% | -8% | -1%
CC(=O)c1ccc(Oc2cc(C)nc(NCc3ccccc3)n2)cc1 | 11% | 21 | ? | 21µM* | -5% | 21µM*
CCOC(=O)c1c(C)n(S(=O)(=O)c2ccc(C)cc2)c2ccc(O)c(C(=O)O)c12 | 5% | 14 | 7% | 1% | -7% | -4%
COc1cccc(/C=N/NC(=O)CNC(=O)C(c2ccccc2)c2ccccc2)c1O | ? | 77 | ? | 5.8µM* | 25% | 7.3µM*
Cc1ccc(C)c(Cn2cnc3c(cnn3C(C)(C)C)c2=O)c1 | -3% | -27 | 5% | 18µM* | 1%[9.22 µM] | -113%
COC(=O)N1CCC[C@@]2(CCN(c3ccccn3)C2)C1 | . | . | . | -16% | . | 2%
Cc1ccc(CNCC(O)(c2ccc(F)cc2)c2ccc(F)cc2)cc1 | ? | -16 | ? | ? | ? | 21µM*
Cc1cc(SCc2ccc([N+](=O)[O-])cc2)nc(=O)[nH]1 | ? | 5 | ? | -21% | 14% | 6%
CC(CCC(C)[n+]1cccc(C#N)c1)[n+]1cccc(C#N)c1 (stereo not drawn) | . | . | . | -23% | . | -8%
C/C(=N/Nc1ccnc2cc(Cl)ccc12)c1ccc(N)cc1 | 6% | -10 | 19% | 18µM* | 4% | 23µM*
Cc1ccc(S(=O)(=O)N(C)CC(=O)Nc2ccccc2)cc1 | -3% | -13 | -9% | -21% | 0% | -13%
Cc1ccc(S(=O)(=O)N(C)CC(=O)N2CCN(C(=O)c3ccco3)CC2)cc1 | -1% | -2 | -1% | 0% | -5% | -17%
Cc1ccc2c(c1)c1c(n2CC(O)CN2CCCCC2C)CCCC1 (stereo not drawn) | ? | 0 | 6% | ? | 18µM* | ?
CCOC(=O)Cc1ccc(NC(=O)N2CC(C)Oc3ccc(Cl)cc32)cc1 (stereo not drawn) | . | . | . | ? | . | 16µM*
CCOC(=O)N1CCN(CC(=O)Nc2c(C(=O)OC)[nH]c3ccccc23)CC1 | 5.8µM* | 17 | ? | ? | -4% | ?
CCc1nn(CC(=O)N2CCC(C)CC2)c(=O)c2cc3occc3n12 | . | . | . | -13% | . | -14%
Cc1ccc(Nc2nc(N)c3ccccc3n2)cc1C | 20% | -97* | ? | 23µM* | -4% | 15µM*
CCCN1Cc2cccc(C(=O)Nc3ccc(C(C)=O)cc3)c2C1=O | . | . | . | -7% | . | -5%
COc1ccc(C2CC3(CC(C)(C)NC(SC)=N3)Oc3cc(O)cc(C)c32)cc1 (stereo not drawn) | ? | ? | -11% | 5.2µM* | 3% | 4.6µM*
CN1CCN(c2ncnc3c2ncn3[C@H]2CN(Cc3ccc(F)cc3)C[C@@H](CO)O2)CC1 | . | 21 | . | -20% | . | ?
Fc1ccc2cnc(-c3ccccc3)c(-c3ccc(C(F)(F)F)cc3)c2c1 | ? | 34 | 1% | 18µM* | -3% | ?
Cc1ccc(S(=O)(=O)N(C)CC(=O)Nc2nc3ccccc3s2)cc1 | ? | 10 | 12% | 21µM* | 6% | 16µM*
